Measurements published in PubChem BioAssay AID738 (SRMLSC, 2007).
Among all 98,000 compounds or so, about 4,900 (5%) were called active. Many of the other results were omitted from the sample, so actives are more common in it than they were. A number with no mark means an inactive call. Cut-off read from the data, not from the text of the source: active = inhibition above about 30%; inactive = the rest.

Assay: growth inhibition of yeast control strain, primary screen, counter-screen for post-Golgi transport modulator project (AID 738)
Conditions: efflux-deficient yeast background strain, growth absorbance A615, 16 h; at 10 µM; stronger effect = higher value

SMILES | inhibition
CC1Cc2nc(SCC(=O)Nc3ccccc3F)n(C)c(=O)c2S1 (configuration not stated) | 25.6%
CC1CCc2c(sc(NC(=O)c3ccc(Cn4cc(Br)cn4)o3)c2C(N)=O)C1 (configuration not stated) | 10.8%
CSc1ccccc1C(=O)Nc1cccc(C(C)=O)c1 | -2.07%
COCCn1nnnc1C(c1ccccc1Cl)N1CCN(c2ccccc2OC)CC1 (configuration not stated) | 3.75%
O=C(CN1C(=O)NC2(CCCC2)C1=O)Nc1ccc(F)c(F)c1F | 3.79%
CC(=O)NS(=O)(=O)c1ccc(NC(=S)NC(=O)C(C)(C)C)cc1 | -5.72%
CC(Cc1cccs1)NC(=O)NC1CCCCC1 (configuration not stated) | 4.21%
O=S(=O)(NC1CCCCC1)c1ccc(F)c2ccccc12 | 35.4% (active)
O=C(CNC(=O)OCc1ccccc1)Oc1cc2oc(=O)cc(-c3ccccc3)c2cc1Cl | 34.6% (active)
O=C(CCNS(=O)(=O)c1ccccc1C(F)(F)F)NCc1ccc2c(c1)OCO2 | -1.95%
Cc1cc(C(=O)Nc2c(C)nn(Cc3ccccc3)c2C)on1 | 8.88%
COc1cc(SC)ccc1C(=O)NCCOc1ccccc1Cl | 28.9%
c1ccc2c(CSCc3nc4ccccc4[nH]3)cccc2c1 | 14.3%
O=C(COc1ccc(Br)cc1F)NC1CCN(Cc2ccccc2)CC1 | 37.7% (active)
COc1ccc(-c2c(C(C)=O)c(C)nc3sc4c(=O)n(-c5ccc(C)cc5)nnc4c23)cc1 | 16.1%
Cc1ccc(S(=O)(=O)N(CC(=O)N2CCc3ccccc3C2)c2cccc(Cl)c2)cc1 | 53.7% (active)
COc1ccc(C(=O)NC(=S)Nc2ccccc2N2CCN(S(C)(=O)=O)CC2)cc1OC | 31.7% (active)
S=C(NCc1cccs1)Nc1ccc(Cl)cc1 | 1.15%
COc1ccccc1NC(=O)[C@H](COCc1ccccc1)NC(=O)OC(C)(C)C | 5.88%
Cc1cccc(C)c1NC(=O)CCS(=O)(=O)c1cccc2nsnc12 | 9.17%
C=CCCC(=O)Nc1nc(C)c(-c2csc(Nc3ccc(Cl)cc3)n2)s1 | 50.3% (active)
COc1ccc(SCc2noc(C(=O)NCC3CCCO3)c2C(=O)O)cc1 (configuration not stated) | 0.46%
CCn1c(/C=C/c2ccc([N+](=O)[O-])o2)nc2ccccc2c1=O | 68% (active)

SMILES | inhibition
CCNC(=S)Nc1cccc(Cl)c1C | 3.81%
NC(=O)COc1ccc(/C=N/NC(=O)C2CCCN2S(=O)(=O)c2ccc(Cl)cc2)cc1 (configuration not stated) | 18.9%
O=C1C=C(c2ccc(Cl)cc2)C(=O)N1Nc1ccccc1 | 99.5% (active)
CC1=NN(C(=O)Cc2ccc(C)cc2)C(O)(c2cccnc2)C1 (configuration not stated) | 4.82%
FC(F)(F)c1cccc(NC(=S)Nc2cccc(Cl)c2)c1 | 35.1% (active)
COc1cccc(-c2nc(S(=O)(=O)c3ccccc3)c(N3CCOCC3)o2)c1 | 15.6%
CCC1(C)Cc2c(sc3nnn(CC(=O)Nc4ccc(Cl)cc4)c(=O)c23)CO1 (configuration not stated) | 6.74%
O=C(COc1ccc(/C=N/NS(=O)(=O)c2ccccc2)cc1)NCCc1ccccc1 | 5.69%
O=C(NC1CC1)c1ccc2c(c1)NC(=O)c1ccccc1S2 | -5.47%
CCOc1ccc(-n2c(N)c(C(=O)NCC3CCCO3)sc2=S)cc1 (configuration not stated) | 3.93%
Cc1ccc(S(=O)(=O)N(CC(=O)N/N=C/c2ccc(F)cc2)c2cccc3cccnc23)cc1 | 6.82%
COc1ccc(NC(C)=O)cc1NC(=O)CN1CCN(C2c3ccccc3-c3ccccc32)CC1 | 89.2% (active)
COCCN1C(=O)c2oc3c(C)cc(C)cc3c(=O)c2C1c1cccc(O)c1 (configuration not stated) | 4.63%
COc1ccc(C(=O)N2CCc3cc(OC)c(OC)cc3C2c2cccc([N+](=O)[O-])c2)cc1 (configuration not stated) | 20%
Cc1ccc(N(NC(=O)C(C)(C)O)C(=O)c2ccccc2)cc1C | 0.77%
Cn1c(NN)nc2sc3c(c2c1=O)CCC3 | 7.4%
O=C(N/N=C/c1ccc(O)c(O)c1)C1c2ccccc2Oc2ccccc21 | 2.52%
CCOc1ccc(Cn2c(SCCCCC#N)nc3c2c(=O)n(C)c(=O)n3C)cc1OCC | 8.56%
O=C(/C=C/c1ccccc1)N/C(=C/c1ccccc1)C(=O)Nc1ccccc1O | 18%
O=c1c2ccccc2oc2nc3n(c(=O)c12)CCCS3 | 0.28%
CCOc1ccccc1Oc1cn[nH]c1-c1ccc(OC)cc1O | 52.3% (active)
O=C(O)c1ccccc1NC(=S)NC(NC(=O)c1ccccc1[N+](=O)[O-])C(Cl)(Cl)Cl (configuration not stated) | 21.6%
COc1ccc2c(c1)SC(C)CC2=O (configuration not stated) | -5.53%

SMILES | inhibition
O=C(COC(=O)c1ccccc1SCC(=O)NC1CCCCC1)NC1CCCCC1 | 0.43%
O=C(Nc1nccs1)C1CCN(S(=O)(=O)c2ccc(Cl)c(C(F)(F)F)c2)CC1 | 17.7%
COc1ccccc1C(=O)NN1C(=O)C2C3C=CC(O3)C2C1=O (configuration not stated) | 3.54%
CCOC(=O)C1CCN(C(=O)c2oc3ccc(S(=O)(=O)N4CCCCCC4)cc3c2C)CC1 | 8.75%
O=C(COc1ncnc2c(Cl)cc(Cl)cc12)N1CCN(S(=O)(=O)c2ccccc2)CC1 | 0.78%
CCOc1ccccc1C1C(C(=O)OC)=CN(C)C=C1C(=O)OC | 11.7%
O=C1c2cccc3cc(Br)cc(c23)C(=O)N1Nc1ccccc1 | 12.1%
CCOC(=O)/C(=C\c1ccc([N+](=O)[O-])cc1)C(=O)c1cc(C(C)=O)c(Nc2ccccc2)s1 | 92% (active)
COc1ccc(Nc2nc(-c3ccccc3)cs2)cc1 | 6.6%
CCCCCCC(=O)Nc1nc(C)c(-c2csc(Nc3cccc(OC)c3)n2)s1 | 3.51%
Cc1nc(SCC(=O)N2CC(=O)Nc3ccccc32)c2c(C)c(C)sc2n1 | 2.3%
O=C(CSCc1ccc(Br)cc1)Nc1ccc(S(=O)(=O)N2CCCCCC2)cc1 | 6.87%
CCc1ccccc1N(CC(=O)N1CCN(c2ccccc2F)CC1)S(C)(=O)=O | 3.45%
Cc1cccc(NC(=O)CN2C(=O)CNC2=O)c1 | 9.16%
COC(=O)c1cc(OC)c(OC)cc1NC(=O)CSc1ccc(C)cc1 | 4.16%
Nc1nc(Br)c2ccccc2c1-c1ccc(F)cc1 | 11.8%
COc1cccc(C(=O)NNC(=O)c2ccccc2Br)c1 | 0%
Cn1c(SCc2nc3ccccc3s2)nnc1-c1ccc2c(c1)OCO2 | 33.8% (active)
O=C(Cn1cnc2ccccc2c1=O)NCC1COc2ccccc2O1 (configuration not stated) | -2.34%
CCOc1ccc(NC(=O)N(CCC(C)C)C(C)c2ccco2)cc1 (configuration not stated) | 14.1%
COc1cccc(OCC(O)CN2CCN(CCO)CC2)c1 (configuration not stated) | -4.45%
CC(=O)N/C(=C/c1ccc(Cl)cc1)C(=O)NCCc1c[nH]c2ccccc12 | 17.4%
CNC(=S)NNC(=O)c1sccc1OCc1ccccc1 | 26.7%

SMILES | inhibition
CCC(C)Sc1nnc(-c2c[nH]c3ccccc23)n1CCOC (configuration not stated) | 0.59%
Cc1ccc(C(=O)N/C(=C/C=C/c2ccccc2)C(=O)NCc2ccco2)cc1 | -1.68%
CCOC(=O)N1CCN(C(=O)c2ccc(CN(c3ccc(C)c(C)c3)S(C)(=O)=O)cc2)CC1 | 3.07%
COc1cc(Cl)c(S(=O)(=O)N2CCN(Cc3ccc4c(c3)OCO4)CC2)cc1Cl | 60.2% (active)
O=C(CNC(=O)c1ccc(Cl)cc1Cl)NCC(=O)Nc1ccccc1N1CCOCC1 | 1.21%
O=C(O)CCC(=O)NCc1ccc(C(=O)O)cc1 | 12.1%
CCC(c1nnnn1Cc1ccco1)N(CCc1ccccc1)Cc1cc2cccc(C)c2[nH]c1=O (configuration not stated) | 52.5% (active)
COc1ccc(-c2ccc(Nc3ccc(S(=O)(=O)N4CCCC4)cc3)nn2)cc1OC | -1.56%
Cc1cc2c(cc1C)N(C(=O)CN1C(=O)c3ccccc3C1=O)C(C)(C)c1ssc(=S)c1-2 | 32.6% (active)
Cn1nc([N+](=O)[O-])nc1Sc1ccc(C(C)(C)C)cc1 | 11.6%
O=C(c1ccccc1)C(Cn1cncn1)C(Sc1ccccc1)c1ccccc1 (configuration not stated) | 26.1%
O=C(Nc1ncc2c(n1)-c1ccccc1OC2)c1ccc(Cl)cc1 | 22.5%
Cc1cc(C)c2cc(CN(Cc3nnnn3Cc3ccc(F)cc3)C3CCCC3)c(=O)[nH]c2c1 | 41.1% (active)
CCC1(CC)Cc2ccccc2-c2nc3ccccc3c(=O)n21 | 8.32%
CCC1(CC)NC(=O)N(CC(=O)OCC(=O)Nc2ccc(C(F)(F)F)cc2)C1=O | 5.34%
CC(=O)c1ccc2c(c1)c1ccccc1n2CC(C)C | 23.7%
Cc1nn(C)c(Oc2ccc(Cl)cc2)c1C=O | 2.69%
O=C(CCC(=O)c1cccs1)NCc1ccccc1 | -10%
CC1CCN(CC(=O)c2c[nH]c3ccccc23)CC1 | 6.25%
CCn1c(O)c2ccc(C(=O)N=NC(=O)c3cccnc3)cc2c1O | 1.24%
C=CCNC(=S)NNc1ncnc2sc3c(c12)CC(C)(C)OC3 | 0%
Cn1sc(NC(=O)c2ccccc2)nc1=O | 4.34%
CCOc1ccc(N=C2SC(C(=O)O)CC(=O)N2C)cc1 (configuration not stated) | -1.43%
